Data on 57 compounds can be found in PubChem BioAssay AID1851 (National Center for Advancing Translational Sciences (NCATS), 2009).

Several values for one entry are separate records, joined by “and”; a condition that tells them apart may be missing. Equal entries are not always repeated. The whole screen tested about 16,000 compounds, of which about 5,100 (32%) were called active. Roughly 25% stayed inconclusive and do not appear here. Calls come from the whole dose curve; as a rule, active = well fitted curve in the direction sought with a large enough effect; inconclusive = small, poorly fitted or top-dose-only effect, or effect the other way; inactive = no such curve, though single readings can be large or run the other way. The list shows a part of the results.
% is set by controls: 0 for no effect and ±100 for the full control effect.

For this test, the target named is Cytochrome P450 3A4 (Homo sapiens) (UniProt P08684). The experiment in a line: Cytochrome panel assay with activity outcomes. Conditions: recombinant CYP, pro-luciferin dealkylation, luminescence, p450-cyp3a4; series mostly up to 57.1 µM; activity, negative = inhibition: at the top concentration.
Cytochrome P450 3A4 (Homo sapiens), sequence (P08684 whole entry, looked up): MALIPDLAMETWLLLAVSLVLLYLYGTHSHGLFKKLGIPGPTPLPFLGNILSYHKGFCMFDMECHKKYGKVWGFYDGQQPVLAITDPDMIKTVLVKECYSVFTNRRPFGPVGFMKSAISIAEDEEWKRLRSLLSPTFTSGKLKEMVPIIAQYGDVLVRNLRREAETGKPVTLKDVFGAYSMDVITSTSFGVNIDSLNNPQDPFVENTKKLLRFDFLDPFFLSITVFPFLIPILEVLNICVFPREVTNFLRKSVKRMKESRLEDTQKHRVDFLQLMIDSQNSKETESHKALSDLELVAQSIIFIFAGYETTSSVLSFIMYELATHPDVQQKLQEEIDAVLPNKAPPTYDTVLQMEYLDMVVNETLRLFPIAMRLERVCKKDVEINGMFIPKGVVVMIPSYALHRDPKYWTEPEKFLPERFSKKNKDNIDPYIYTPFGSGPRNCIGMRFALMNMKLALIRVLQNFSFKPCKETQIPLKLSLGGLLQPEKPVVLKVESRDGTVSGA
With `CC(=O)c1cccc(NC(=O)/C(=C\c2ccco2)NC(=O)c2cccs2)c1`, the AC50 (as a rule, the concentration at which the activity in the assay is half-maximal) was 20 µM (active).

For `O=C(NCc1ccco1)c1cc(C(=O)C2CCCCC2)c[nH]1`, the “activity, negative = inhibition” value was -11.4% (inactive).

For `COc1c(N2CCN(C(=S)Nc3ccc(F)cc3)C(C)C2)c(F)cc2c(=O)c(C(=O)O)cn(C3CC3)c12` (configuration not stated), the “activity, negative = inhibition” value is 4.97% (inactive).

On to `COc1ncc2ncc(=O)n(Cc3ccc(F)cc3)c2n1`, for which the AC50 was 10 µM (active).

Regarding `CC(=O)Nc1ccc(NC(=O)c2ccccc2CC[N+](=O)[O-])cc1`, the AC50 is 1.78 µM (active).

Regarding `Cn1c(=O)c2[nH]c(/N=N\N3CCN(CCO)CC3)nc2n(C)c1=O`, the activity, negative = inhibition is -17% [at 11.4 µM] (inactive).

As to `CCOC(=O)c1sc(NS(=O)(=O)c2ccccc2)nc1C`, the “activity, negative = inhibition” value was -13.8% (inactive).

On to `CNC(=S)NNC(=O)COc1ccccc1C`, for which the “activity, negative = inhibition” value is -15% (inactive).

In the case of `Cc1c2c(nc3ccccc13)-c1cccc(=O)n1C2`, the AC50 was 12.6 µM (active).

As to `COc1ccc(C(=O)n2nc(-c3ccccc3)nc2SC)cc1`, the “activity, negative = inhibition” value was 6.71% (inactive).

Take `O=C(N/N=C\c1cccc(O)c1)c1ccncc1`: the activity, negative = inhibition is -5.33% [at 11.4 µM] (inactive).

As for `C=C(C)C1CC=C(C)/C(=N/NC(=O)c2ccc(NC(=O)c3cccc(C)c3)cc2)C1` (configuration not stated), the AC50 is 12.6 µM (active).

For `O=C(O)c1cccc(N2CCCC2=O)c1`, the half-maximal activity concentration (AC50) is 8.91 µM (active).

Regarding `COCn1c2ccccc2c2nnc(C(C)=O)nc21`, the activity, negative = inhibition is 7.63% [at 11.4 µM] (inactive) and -20.9% [at 11.4 µM] (inactive).

On to `CC(C)=CCC/C(C)=C/CO/N=C1/C[C@@H](O)[C@@H](O)[C@@H]2[C@@H]3C(=O)N(C4CCCCC4)C(=O)[C@H]3CC[C@@H]12`, for which the activity, negative = inhibition is -27% [at 11.4 µM] (inactive).

For `CC(=O)N1CCN(c2ccccc2NC(=O)COc2ccc(Br)cc2)CC1`, the concentration at half-maximal activity (AC50) was 4.47 µM (active).

Regarding `O=C1C=CC(=Nc2cccc3c(N=C4C=CC(=O)O4)cccc23)O1`, the activity, negative = inhibition was -24.5% [at 11.4 µM] (inactive).

For the compound `CCOC(=O)c1c(NC(=O)c2ccc(N3CCOCC3)c([N+](=O)[O-])c2)sc(C)c1C`, the “activity, negative = inhibition” value is -1.99% (inactive).

As to `CCc1cc2c(=O)c(-c3cnn(-c4ccccc4)c3)coc2c(CN2CCOCC2)c1O`, the “activity, negative = inhibition” value is 12.2% [at 11.4 µM] (inactive).

Take `C/C(CCN1CCc2nc(-c3ccccc3)c(-c3ccccc3)cc2C1)=N\O[C@@H](C)c1cn([C@@H]2COC[C@@H]2O)nn1`: the activity, negative = inhibition was -37.3% [at 11.4 µM] (inactive).

With `Cc1ccc(C(=O)NNC(=O)CSc2nnc3c(n2)[nH]c2ccc(F)cc23)cc1`, the AC50 is 1.58 µM (active).

For `CC(C)C(NC(=O)C1CCCCC1)C(=O)NC1CCN(Cc2ccccc2)CC1` (configuration not stated), the “activity, negative = inhibition” value is -4.32% (inactive).

Consider `CCn1c(SCC(=O)N/N=C/C=C\c2ccccc2[N+](=O)[O-])nnc1-c1ccccc1`, for which the AC50 was 12.6 µM (active).

Take `COC(=O)C1=C(C)NC(=O)NC1c1ccsc1` (configuration not stated): the “activity, negative = inhibition” value is -11.7% (inactive).

On to `O=C1C=C(Nc2nc(C(=O)O)cc(=O)[nH]2)c2ccccc2C1=O`, for which the activity, negative = inhibition was -12.4% [at 11.4 µM] (inactive).

`Cc1ccc(CNC(=O)CCc2c(C)nc3ncnn3c2C)cc1`: the AC50 was 2 µM (active).

For `CN(c1ccc(C(=O)NCc2ccccn2)cc1)S(C)(=O)=O`, the “activity, negative = inhibition” value was 2.98% (inactive).

As for `Cc1cc(C)cc(C(=O)N(NC(=O)Nc2ccc(Cl)cc2)C(C)(C)C)c1`, the AC50 was 15.8 µM (active).

As to `Cc1ccccc1OCC(=O)NC(=S)Nc1ccc(Br)c(C)n1`, the “activity, negative = inhibition” value was -6.09% (inactive).

Take `Cc1ccnc(NS(=O)(=O)c2ccc(NC(=O)C3CCCNC3=O)cc2)n1` (configuration not stated): the “activity, negative = inhibition” value is -19.1% (inactive).

As to `Cc1cccc(NC(=O)CSc2nc(-c3ccccc3)c(C#N)c(=O)[nH]2)c1C`, the activity, negative = inhibition was 4.48% [at 0.457 µM] (inactive).

`CNc1nc(-c2cccc(NS(C)(=O)=O)c2)nc2ccccc12`: the AC50 is 10 µM (active).

Take `CS(=O)(=O)Nc1cccc(-c2cncnc2Nc2ccc(F)cc2)c1`: the AC50 is 0.316 µM (active).

Consider `COc1cccc(NC(=S)NN2CCN(C)CC2)c1`, for which the “activity, negative = inhibition” value was -3.66% (inactive).

For the compound `O=C1c2ccccc2C(=O)c2c1ccc(C(=O)O)c2-c1ccc2ccccc2c1`, the “activity, negative = inhibition” value was -2.24% [at 11.4 µM] (inactive).

For the compound `c1ccc(NCCSc2nc3ccccc3s2)cc1`, the activity, negative = inhibition is -25.9% [at 11.4 µM] (inactive).

With `Cc1ccccc1C(=O)c1cccn1CC(=O)NCc1ccco1`, the AC50 was 22.4 µM (active).

As for `CCOC(=O)c1c(C)nc2c(c1-c1ccccc1)C(=O)CC(C)(C)C2`, the “activity, negative = inhibition” value is -29.8% (inactive).

As to `S=C(Nc1ccccc1)N1CCCCC1`, the “activity, negative = inhibition” value is -4.5% (inactive).

As to `c1ccc(CNc2ncnc3ccc(-c4cccnc4)cc23)cc1`, the AC50 was 1.26 µM (active).

For `CN(c1ccc(C(=O)NCC2CCCO2)cc1)S(=O)(=O)c1ccccc1` (configuration not stated), the “activity, negative = inhibition” value was 10.5% (inactive).

As for `COC(=O)C1CSC(C(=O)OC)N1C(=O)Nc1c(C)cccc1C` (configuration not stated), the “activity, negative = inhibition” value was -24.2% (inactive).

As for `O=C(NCCN1CCCCC1)c1ccc(I)cc1`, the “activity, negative = inhibition” value is -0.633% (inactive).

On to `CC(C)NC(=O)c1ccc2c(=O)n(Cc3ccco3)c(=S)[nH]c2c1`, for which the “activity, negative = inhibition” value was -26% (inactive).

As for `COc1ccccc1-c1nnc(NC(C)=O)s1`, the “activity, negative = inhibition” value is -18.1% (inactive).

As to `COc1ccccc1CNc1ncnc2ccc(-c3ccoc3)cc12`, the half-maximal activity concentration (AC50) was 15.8 µM (active).

On to `Cc1ccc(C(=O)N(CN2CCCC2=O)c2ccccc2)cc1C`, for which the AC50 is 12.6 µM (active).

As for `CCOc1ccc(C(=O)Nc2ccccc2N2CCCC2)cc1`, the activity, negative = inhibition was -11.9% [at 2.29 µM] (inactive).

Regarding `CCS(=O)(=O)c1ccc(O)c(NC(=O)Nc2ccccc2)c1`, the AC50 result was “inactive”.

In the case of `O=C(CSc1nc2ccccc2o1)N1c2ccccc2Sc2ccc(Cl)cc21`, the AC50 is 8.91 µM (active).

As to `O=C(SCc1cccc2ccccc12)c1ccc(Cl)cc1`, the activity, negative = inhibition was -17.6% [at 11.4 µM] (inactive).

In the case of `CN(C)CCn1c(CO)nc2c1c(=O)n(C)c(=O)n2C`, the activity, negative = inhibition was -3.94% [at 11.4 µM] (inactive).

As for `O=S(=O)(c1cccc(-c2nnc(-c3ccc(Br)cc3)o2)c1)N1CCCCCC1`, the AC50 was 3.55 µM (active).

Regarding `CCCN(CCC)CCNC(=O)C1CCCN(S(=O)(=O)c2ccc3c(c2)oc(=O)n3C)C1` (configuration not stated), the “activity, negative = inhibition” value was -19.5% (inactive).

With `O=C(OCn1ncc(Cl)c(Cl)c1=O)c1cccc(C(F)(F)F)c1`, the “activity, negative = inhibition” value was 29.2% (inactive).

Turning to `C#CCCCCCCCCCCCCCCCC(=O)O`, the “activity, negative = inhibition” value is -17.5% (inactive).

For the compound `COc1cccc(-c2csc(N3CCN(C(=S)Nc4ccccc4)CC3)n2)c1`, the AC50 is 8.91 µM (active).
